Test system: Vero E6 infected with SARS-CoV-2
Test: inhibition of SARS-CoV-2 cytopathic effect; higher = more antiviral protection, active = above 15
Conditions: 48 h

Measured: inhibition of SARS-CoV-2 cytopathic effect

C[C@H](N)Cn1ccc2cc(F)c(Cl)cc21
inactive: 1 nM 1.25% | 8.33 nM 4.09% | 100 nM 1.91% | 833.33 nM -2.16% | 10000 nM -0.64%

C/C(=C\c1ccc(C(=O)O)cc1)c1ccc2c(c1)C(C)(C)CCC2(C)C
inactive: 1 nM -0.5% | 8.33 nM -1.23% | 100 nM -2.43% | 833.33 nM 0.15% | 10000 nM 3.67%

O=C1c2ccccc2-n2c1nc1ccccc1c2=O [tryptanthrin]
inactive: 1 nM 3.12% | 8.33 nM -0.23% | 100 nM 0.33% | 833.33 nM 0.62% | 10000 nM 0.39%

CS(=O)(=O)c1ccc(-c2cnc(N)c(C(=O)Nc3ccccc3)n2)cc1
inactive: 1 nM 1.3% | 8.33 nM -2.14% | 100 nM 1.58% | 833.33 nM 0.67% | 10000 nM 2.65%

CCS(=O)(=O)N1CCN(c2ccc(Nc3ncc(C(N)=O)c(NC4CC4)n3)cc2)CC1
inactive: 1 nM -1.63% | 8.33 nM -0.99% | 100 nM -2.24% | 833.33 nM 2.08% | 10000 nM -5.53%

C=CC[C@]1(O)CC[C@H]2[C@@H]3CCC4=CC(=O)CCC4=C3C=C[C@@]21C [altrenogest]
inactive: 1 nM -0.68% | 8.33 nM -1.12% | 100 nM -0.94% | 833.33 nM 0.13% | 10000 nM 4.81%

Cc1c(F)cc(C(=O)NC2CC2)cc1-c1c(F)cn2c(C(C)(C)C)nnc2c1F
inactive: 1 nM -1.55% | 8.33 nM -0.6% | 100 nM -3.43% | 833.33 nM 0.89% | 10000 nM -0.19%

C(#CCN1CCCC1)CN1CCCC1 [tremorine]
inactive: 1 nM 8.56% | 8.33 nM 4.46% | 100 nM -2.04% | 833.33 nM -3.53% | 10000 nM -1.73%

CO/N=C(\C(=O)N[C@@H]1C(=O)N2C(C(=O)O)=C(CSc3nc(=O)c(O)nn3C)CS[C@H]12)c1csc(N)n1 [ceftriaxone]
inactive: 1 nM -1.95% | 8.33 nM -0.8% | 100 nM 1.41% | 833.33 nM 0.59% | 10000 nM 2.56%

CCn1cc(C(=O)O)c(=O)c2cc(F)c(N3CCN(C)CC3)cc21 [pefloxacin]
inactive: 1 nM 2.27% | 8.33 nM -0.13% | 100 nM 2.84% | 833.33 nM -0.06% | 10000 nM 1.98%

CC(C)(C)NCC(O)c1cc(Cl)c(N)c(Cl)c1 (stereo not given) [clenbuterol]
inactive: 1 nM -0.45% | 8.33 nM -0.13% | 100 nM 1.96% | 833.33 nM -0.35% | 10000 nM -2.77%

CS(=O)(=O)c1cccc(CNc2nc(Nc3ccc4c(c3)CCC(=O)N4)ncc2C(F)(F)F)c1
inactive: 1 nM -1.14% | 8.33 nM -1.29% | 100 nM 0.06% | 833.33 nM 1.33% | 10000 nM -3.75%

CC(C)(O)CC(=O)NCCn1ccc2ncnc(Nc3ccc(Oc4cccc(C(F)(F)F)c4)c(Cl)c3)c21
inactive: 1 nM 4.78% | 8.33 nM 7.81% | 100 nM 3.51% | 833.33 nM -7.39% | 10000 nM -14.1%

COc1c(C)cnc(Cn2cnc3c(Cl)nc(N)nc32)c1C
inactive: 1 nM -0.38% | 8.33 nM 2.24% | 100 nM 0.07% | 833.33 nM 3.31% | 10000 nM 6.01%

Cn1nc(-c2cccc(F)c2)n(C)c1=S [suritozole]
inactive: 1 nM 3.45% | 8.33 nM 1.68% | 100 nM 1.49% | 833.33 nM 1.52% | 10000 nM 1.85%

O=C(Nc1ccncc1)C(=O)c1cn(Cc2ccc(Cl)cc2)c2ccccc12 [indibulin]
inactive: 1 nM 1.08% | 8.33 nM 1.94% | 100 nM 0.77% | 833.33 nM 0.68% | 10000 nM -6.21%

C[C@H](N)C(=O)N[C@@]1(C(=O)O)C[C@@H](Sc2nnc[nH]2)[C@H]2[C@H](C(=O)O)[C@H]21
inactive: 1 nM -2.66% | 8.33 nM -4.35% | 100 nM -3.65% | 833.33 nM -1.13% | 10000 nM 0.56%

Cn1c(=O)n(-c2ccc(C(C)(C)C#N)cc2)c2c3cc(-c4cnc5ccccc5c4)ccc3ncc21
inactive: 1 nM 1.43% | 8.33 nM -0.22% | 100 nM 0.93% | 833.33 nM -5.08% | 10000 nM -5.4%

C=CC(=O)Nc1cccc(Oc2nc(Nc3ccc(N4CCN(C)CC4)cc3)nc3ccsc23)c1 [olmutinib]
inactive: 1 nM -1.91% | 8.33 nM 3.26% | 100 nM 11.6% | 833.33 nM -12% | 10000 nM -10.1%

CN1CCCN(C(c2ccccc2)c2ccc(Cl)cc2)CC1 (stereo not given) [homochlorcyclizine]
inactive: 1 nM 2.1% | 8.33 nM 1.84% | 100 nM 1.43% | 833.33 nM -2.39% | 10000 nM -1.32%

CC1(C)OC(=O)C(OCC2CC2)=C1c1ccc(S(C)(=O)=O)cc1 [firocoxib]
inactive: 1 nM -1.63% | 8.33 nM -1.5% | 100 nM 0.34% | 833.33 nM 0.04% | 10000 nM -1.02%

CCCCOc1ccc(C(=O)CCN2CCCCC2)cc1 [dyclonine]
inactive: 1 nM 2.76% | 8.33 nM 3.66% | 100 nM 3.14% | 833.33 nM 3.62% | 10000 nM -0.75%

Fc1ccc(Cl)cc1-c1nc(Nc2ccncc2)c2nccnc2n1
inactive: 1 nM -0.85% | 8.33 nM 0.45% | 100 nM -1.96% | 833.33 nM -3.87% | 10000 nM -7.46%

Clc1ccc(C(Cn2ccnc2)OCc2ccsc2Cl)c(Cl)c1 (stereo not given) [tioconazole]
inactive: 1 nM 6.75% | 8.33 nM -2.6% | 100 nM 5.03% | 833.33 nM -4.33% | 10000 nM -5.16%

N[C@@H](C(=O)O)c1ccc(C(=O)O)c(O)c1 (racemic) [4-carboxy-3-hydroxyphenylglycine-(RS)]
inactive: 1 nM -0.15% | 8.33 nM -0.33% | 100 nM 0.94% | 833.33 nM -0.355% | 10000 nM -0.565%

Cn1c(Nc2ccc(C(F)(F)F)cc2)nc2cc(Oc3ccnc(-c4ncc(C(F)(F)F)[nH]4)c3)ccc21
inactive: 1 nM 0.79% | 8.33 nM 1.69% | 100 nM 0.4% | 833.33 nM 0.16% | 10000 nM 4.48%

CS(=O)(=O)c1ccc(-c2cnc(NCc3ccco3)n3cnnc23)cc1
inactive: 1 nM 4.45% | 8.33 nM 2.39% | 100 nM 0.36% | 833.33 nM -0.76% | 10000 nM -0.13%

Nc1ncn([C@H]2C[C@H](O)[C@@H](CO)O2)c(=O)n1 [decitabine]
inactive: 1 nM 3.33% | 8.33 nM 3.36% | 100 nM 4.5% | 833.33 nM -1.04% | 10000 nM -3.03%

O=C(c1ccc(OCCCc2c[nH]cn2)cc1)C1CC1 [ciproxifan]
inactive: 1 nM -1.13% | 8.33 nM -1.91% | 100 nM -1.12% | 833.33 nM 9.43% | 10000 nM 10.2%

CCn1c(-c2nonc2N)nc2cnc(Oc3cccc(NC(=O)c4ccc(OCCN5CCOCC5)cc4)c3)cc21
inactive: 1 nM 3.5% | 8.33 nM 0.11% | 100 nM -2.86% | 833.33 nM -4.75% | 10000 nM -5.7%

CC1(CN2CCC(n3c(=O)[nH]c4ccccc43)CC2)OCc2ccccc2-n2cccc21 (stereo not given) [zaldaride]
inactive: 1 nM 4.94% | 8.33 nM -0.44% | 100 nM 4.25% | 833.33 nM -2.81% | 10000 nM -4.06%

CNC(=O)[C@@H](NC(=O)[C@H](CC(C)C)[C@H](O)C(=O)NO)C(C)(C)C [marimastat]
inactive: 1 nM -4.07% | 8.33 nM 2.33% | 100 nM -5.18% | 833.33 nM -6.93% | 10000 nM -13.7%

CC(C)(C)CC(=O)Nc1c(F)cc(C(=O)/N=c2\sccn2COP(=O)(O)O)cc1F
inactive: 1 nM 0.06% | 8.33 nM -0.74% | 100 nM -3.11% | 833.33 nM -0.94% | 10000 nM 2.91%

Cc1c(-c2ccc(-c3ccccc3F)cc2)nc2ccc(F)cc2c1C(=O)O [brequinar]
inactive: 1 nM 0.47% | 8.33 nM -5.34% | 100 nM -4.42% | 833.33 nM -4.61% | 10000 nM -4.4%

CC(Oc1c(Cl)cccc1Cl)C1=NCCN1 (stereo not given) [lofexidine]
inactive: 1 nM 3.3% | 8.33 nM 3.14% | 100 nM 5.17% | 833.33 nM 7.76% | 10000 nM 1.15%

O=C(O)CCCO
inactive: 1 nM 1.65% | 8.33 nM 2.68% | 100 nM 2.71% | 833.33 nM 1.83% | 10000 nM 1.79%

Oc1cc(O)c2c(c1)O[C@H](c1ccc(O)c(O)c1)[C@@H](O)C2 [cianidanol]
inactive: 1 nM -1.29% | 8.33 nM 0.71% | 100 nM -1.15% | 833.33 nM -0.95% | 10000 nM -2.3%

C[C@H]1CCc2c(cc(Br)c(F)c2Br)N1C=O
inactive: 1 nM -0.42% | 8.33 nM -1.13% | 100 nM -1.55% | 833.33 nM -0.53% | 10000 nM -1.25%

Cc1ccnc2c1NC(=O)c1cccnc1N2C1CC1 [nevirapine]
inactive: 1 nM -0.06% | 8.33 nM 2.22% | 100 nM 0.61% | 833.33 nM 0.25% | 10000 nM 0.49%

O=C(NOCC1CC1)c1ccc(F)c(F)c1Nc1ccc(I)cc1Cl
inactive: 1 nM -1.59% | 8.33 nM -0.84% | 100 nM -7.28% | 833.33 nM -6.38% | 10000 nM -13.8%

CCn1cnc(C(=O)NC)c1C(=O)NC [ethimizol]
inactive: 1 nM -1.81% | 8.33 nM 0.39% | 100 nM -1.18% | 833.33 nM 1.42% | 10000 nM 1.32%
